{
  "source": "PubChem BioAssay (NCATS)",
  "note": "Inconclusive results are not listed. Unmarked numbers belong to inactive results. Calls follow the shape of the full dose curve. % is scaled to controls: 0 for no effect and ±100 for the full control effect.",
  "data": [
    {"experiment": "qHTS Assay for Lipid Storage Modulators (AID 1519)", "conditions": "Drosophila S3 cells, BODIPY lipid droplet/cell ratio, laser cytometry; at 25.7 µM (top of the series); cells loaded with oleic acid", "how_it_was_run": "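Cells seeded at 5,000 per well were treated with compounds over a concentration series and loaded with oleic acid (400 uM, as added). Lipid droplet fluorescence (488 nm excitation, 500-530 nm channel) was read by laser-scanning cytometry and normalized to 20 uM Triacsin C.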", "units": {"activity change, negative = inhibition": "%"}, "values": [
      {"smiles": "CC(=O)N[C@@H](CC(C)C)C(=O)O", "activity change, negative = inhibition": -0.448},
      {"smiles": "CC[N+](CC)(CC(=O)Nc1c(C)cccc1C)Cc1ccccc1", "activity change, negative = inhibition": -1.02},
      {"smiles": "Cc1cc(NC(=O)C2=C(O)c3ccccc3S(=O)(=O)N2C)no1", "activity change, negative = inhibition": -0.235},
      {"smiles": "C[C@@H]1CCC[C@H](C)N1", "activity change, negative = inhibition": -3.01},
      {"smiles": "COc1ccc(NS(=O)(=O)c2ccc(N)cc2)nn1", "activity change, negative = inhibition": 0.554},
      {"smiles": "CCN(CC)CCc1nc(-c2ccccc2)no1", "activity change, negative = inhibition": -4.73},
      {"smiles": "O=C(O)c1ccccc1OP(=O)(O)O", "activity change, negative = inhibition": 1.48},
      {"smiles": "CN/C(=C\\[N+](=O)[O-])NCCSCc1csc(CN(C)C)n1", "activity change, negative = inhibition": -0.861},
      {"smiles": "CCCNC(C)(C)COC(=O)c1ccccc1", "activity change, negative = inhibition": -1.27},
      {"smiles": "O=C(O)COC(=O)Cc1ccccc1Nc1c(Cl)cccc1Cl", "activity change, negative = inhibition": 1.87},
      {"smiles": "CCOC(=O)[C@H](CCc1ccccc1)N[C@@H](C)C(=O)N1CCC[C@H]1C(=O)O", "activity change, negative = inhibition": 0.997},
      {"smiles": "CC(C)(C)C(=O)OCOC(=O)[C@@H]1N2C(=O)[C@@H](NC(=O)[C@H](N)c3ccccc3)[C@H]2SC1(C)C", "activity change, negative = inhibition": 2.04}
    ]}
  ]
}
